Assay outcomes: PubChem BioAssay, National Center for Advancing Translational Sciences (NCATS)
Giardia FBPA inh = blocks Giardia fructose-bisphosphate aldolase activity; purified Giardia FBPA; Potency, µM (highest dose often 59.6 µM), for the others: top-dose activity, negative = inhibition, most hits filed as inhibitors; hit rate 0.71% among 290,000; AID 2451; note: % is set by controls: 0 for no effect and ±100 for the full control effect; nearly all actives have a fitted effect of over 55% in size
Target sequence (A8B2U2 whole entry, looked up): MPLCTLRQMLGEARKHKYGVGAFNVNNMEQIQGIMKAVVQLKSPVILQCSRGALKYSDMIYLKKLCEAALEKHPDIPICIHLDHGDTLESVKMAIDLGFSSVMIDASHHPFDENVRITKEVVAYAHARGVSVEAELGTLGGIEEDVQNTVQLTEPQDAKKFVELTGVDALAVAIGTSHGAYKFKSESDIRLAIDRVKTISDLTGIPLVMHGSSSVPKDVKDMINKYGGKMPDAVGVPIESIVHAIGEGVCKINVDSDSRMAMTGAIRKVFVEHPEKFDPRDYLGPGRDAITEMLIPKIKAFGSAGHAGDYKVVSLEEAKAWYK
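Giardia FBPA (40 nM reagent) was preincubated 10 min at RT with compound (up to 57.5 uM final), then substrate plus GAPDH/TPI/NAD/arsenate coupling system with diaphorase/resazurin was added; resorufin fluorescence (525/598 nm) was read after 20 min.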
NS1 inh = blocks influenza NS1 protein function; AID 2326; Potency, µM (highest dose often 46.1 µM), without a hit: at the highest dose activity, positive = more growth; hit rate 0.4% among 270,000; calls by dose curve; note: actives are rising curves; nearly all actives have a fitted effect of over 50% in size
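OD600 was taken as the measure of yeast growth restored by compound in an NS1-expressing S. cerevisiae strain. Cells had been washed out of glucose medium and diluted 1:100 into galactose -URA medium, pH 6.0.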
AmpC inh detg = blocks E. coli AmpC beta-lactamase in detergent assay; P00811; AmpC hydrolysis of nitrocefin, absorbance 480 nm, 0.01% Triton; Potency, µM (series often up to 114 µM), without a hit: at the highest dose activity change, negative = inhibition, hits mostly inhibitors; hit rate 0.041% among 370,000;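 note: 0% = no-compound wells and -100% = no-enzyme wells; nearly all actives have a fitted effect of over 25% in size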
Target sequence (P00811 whole entry, looked up): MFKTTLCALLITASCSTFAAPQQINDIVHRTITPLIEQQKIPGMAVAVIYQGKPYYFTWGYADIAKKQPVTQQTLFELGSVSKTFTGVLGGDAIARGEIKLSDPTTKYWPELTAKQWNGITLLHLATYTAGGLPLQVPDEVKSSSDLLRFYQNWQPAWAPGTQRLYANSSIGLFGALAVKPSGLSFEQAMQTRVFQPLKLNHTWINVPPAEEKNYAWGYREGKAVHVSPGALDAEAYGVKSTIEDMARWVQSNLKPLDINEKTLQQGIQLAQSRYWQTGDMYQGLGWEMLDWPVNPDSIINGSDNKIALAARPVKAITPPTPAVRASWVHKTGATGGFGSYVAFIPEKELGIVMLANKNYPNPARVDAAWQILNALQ
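20 mM phosphate pH 7.0 + 0.01% (detergent screen) or 0.0001% Triton X-100; 5.3 nM AmpC reagent; cpd preinc 15 min RT; nitrocefin (800 uM stock) to start; A480 q20 s × 4 min; Activity was normalised to no-enzyme and no-compound control wells.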
AmpC no deterg = inhibitors of E. coli AmpC beta-lactamase without detergent; P00811; AmpC nitrocefin hydrolysis, absorbance 480 nm, 0.0001% Triton; Potency, µM (doses to about 57.1 µM), for the others: at the highest dose activity change, negative = inhibition, usual class: inhibitors; hit rate 0.52% among 330,000;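 note: plate controls were no compound for no effect and no enzyme for full effect; nearly all actives have a fitted effect of over 20% in size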
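20 mM phosphate pH 7.0 + 0.01% (detergent screen) or 0.0001% Triton X-100; 5.3 nM AmpC reagent; cpd preinc 15 min RT; nitrocefin (800 uM stock) to start; A480 q20 s × 4 min; Activity was normalised to no-enzyme and no-compound control wells.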
SARS PLP yeast = blocks SARS-CoV papain-like protease in a yeast assay; S. cerevisiae expressing SARS-CoV PLpro, growth rescue; AID 485353; Potency, µM (doses to about 32.9 µM), inactives show top-dose activity, positive = growth rescue, most hits filed as activators; hit rate 0.19% among 330,000; calls by dose curve; note: 0% is about no effect; nearly all actives have a fitted effect of over 55% in size
The depositor's hits bear a star; ? = inconclusive; · = no result given; ! = repeats disagree; [ ] = remark or other dose. The list is not random: actives were taken first. Their share in the collection is about 1.4%. Unless noted, calls come from the whole dose curve; as a rule, active = well fitted curve in the direction sought with a large enough effect; inconclusive = small, poorly fitted or top-dose-only effect, or another doubt; inactive = no such curve, though single readings can be large; an effect the other way counts as inactive or inconclusive. Potency is the fitted concentration of half-maximal effect.

SMILES	Giardia FBPA inh	NS1 inh	AmpC inh detg	AmpC no deterg	SARS PLP yeast
COc1ccc(/C=C(/C(=O)N2CCCCC2C(=O)O)c2ccc(OC)c(OC)c2)cc1 (stereo not given)	·	·	·	-6%	4%
Cc1cccc(NC(=O)/C(C#N)=C/c2cn(CC(=O)NCc3ccco3)c3ccccc23)c1	5%	4%	-8%	14µM*	2%
COc1ccc(C2=NN(C(=O)CSc3cn(C)c4ccccc34)C(c3ccc(OC)cc3)C2)cc1 (stereo not given)	-5%	27%	?	1.6µM*	1%
CCOc1ccccc1NC(=O)C(OC(=O)c1ccc(NC(=O)CC#N)cc1)c1ccccc1 (stereo not given)	·	·	-12%	7.9µM*	-3%
O=C(NCc1cccnc1)c1ccccc1NS(=O)(=O)c1ccccc1	·	9%	-3%	-4%	-1%
O=S(=O)(Nc1cccc(Cl)c1)c1ccc2[nH]c3c(c2c1)CCCCCC3	·	·	-4%	·	·
O=[N+]([O-])c1ccc(CNCc2cc(Cl)ccc2O)cc1	·	·	-4%	3.2µM*	2%
C/C(CC(=O)N(C(C)C)C(C)C)=N\NC(=O)COc1ccc(Cl)cc1Cl	-9%	·	2%	-6%	2%
CCc1cc2c(=O)c(-c3ccc4c(c3)OCO4)coc2c(CN(C)C)c1O	-4%	-1%	3%	25µM*	2%
CNC(=O)C1C(=S)NC(N)=C(C#N)C1c1ccccc1 (stereo not given)	?	-103%	?	-12%	-6%
Cc1ccc(S(=O)(=O)ON=C2CCN(S(=O)(=O)c3ccccc3)CC2)cc1	-8%	4%	9%	-11%	-13%
CCOc1ccc(-c2cn(-c3cccc(SC)c3)c(=O)[nH]2)cc1	-3%	-2%	-13%	35µM*	5%
Cc1c2cn[nH]c(=O)c2c(C)n1-c1ccccc1	-2%	0%	-3%	-14%	-1%
O=C(CCCn1c(=O)c2sccc2n(Cc2cc(=O)n3ccccc3n2)c1=O)NCc1ccco1	9%	18%	?	40µM*	8%
NC(=O)c1nsc(C(=O)N(c2cccc(F)c2)C(C(=O)NCc2ccccc2)c2ccc(O)cc2)c1N (stereo not given)	-15%	1%	-6%	7.9µM*	5%
Cc1nc2ccc3nc(NC(=O)c4ccc5c(c4)OCCO5)sc3c2s1	5%	8%	3%	-29%	-9%
O=C(CCc1ccccc1)c1c(O)cc(O)cc1O	-10%	2%	4%	18µM*	-1%
c1ccc(Nc2ccccn2)nc1	-26%	-3%	-6%	-26%	4%
O=C(Nc1cccc(Cl)c1)N1CCC(CN2CCOCC2)CC1	·	·	-2%	·	·
CC(C)(C)c1ccc(C(=O)Nc2nnc(Cc3c[nH]c4ccccc34)s2)cc1	1%	2%	-3%	11µM*	8%
N#CC1=C(N)C(C#N)(C#N)C(c2cccnc2)C2CCCC=C12 (stereo not given)	4.5µM*	5%	-18%	-22%	-5%
COc1cccc(Nc2ncnc3nc[nH]c23)c1	-20%	13%	?	3.2µM*	2%
COc1cccc(CNc2ncnc3cc(OC)c(OC)cc23)c1	-1%	1%	5%	3.2µM*	-3%
O=C1CC(CC(=O)N/N=C/c2ccccc2[N+](=O)[O-])=NN1	-11%	6.3µM*	?	-21%	24%
COc1ccc2c(CNCCc3cccs3)c(C(=O)O)n(Cc3ccccc3C)c2c1	·	·	-1%	·	·
SMILES	Giardia FBPA inh	NS1 inh	AmpC inh detg	AmpC no deterg	SARS PLP yeast
CC(C)CNC(=O)COC(=O)c1cncc(Br)c1	1%	9%	3%	-23%	8%
COc1cc(CNC(C)(C)CO)ccc1OCC(=O)NC(C)(C)C	2%	-2%	?	-10%	17%
O=C(COC(=O)C12CC3CC(CC(Br)(C3)C1)C2)Nc1ccc2[nH]c(=O)[nH]c2c1	·	·	-1%	32µM*	1%
O=C1NC(=S)/C(=C\c2ccc(-c3ccccc3Cl)o2)S1	-3%	-13%	?	-58%	-49%
Cn1c(CN2CCN(c3ccc(Cl)cc3)CC2)nc2ccccc21	12%	-65%	?	-7%	8.9µM*
COc1ccc(NC(=O)c2cc(-c3ccc(C)c(C)c3O)n[nH]2)cc1Cl	8%	2%	?	18µM*	-3%
CCCCNc1nc2ccccc2n1CC(=O)Nc1c(C)cccc1CC	7%	-9%	-7%	20µM*	21%
CC1=CC(=O)C=C(C)C1=NOS(=O)(=O)c1ccccc1	4µM*	-194%	-10%	-2%	-30%
Cc1ccc(C(=O)Nc2cccc3ccccc23)cc1	0%	-5%	-15%	-21%	3%
Cc1cc(C)n(C(C[N+](=O)[O-])c2ccc(Cl)cc2)n1 (stereo not given)	?	8%	2%	18µM*	-12%
Cc1ccccc1NC(=O)CN1C(=O)S/C(=C\c2ccc(-c3cc(C(=O)O)ccc3C)o2)C1=O	-19%	4%	56µM*	-22%	0%
Cn1cc(S(=O)(=O)N2CCN(c3ccccc3)CC2)c(=O)n(C)c1=O	13%	3%	-14%	40µM*	4%
CCOc1ccccc1NS(=O)(=O)c1cccs1	14µM*	-5%	-14%	-9%	1%
Cc1ccc2cc(C#N)c(N3CCN(C)CC3)nc2c1	5%	0%	-2%	-15%	-1%
COc1ccccc1C(=O)NN1C(=O)/C(=C/c2cccn2C)SC1=S	-7%	9%	5%	-2%	1%
CCOc1ccc(/C=N/NC(=O)c2c(C)n(C)c3ccc(OC)cc23)cc1	-2%	24%	-3%	32µM*	3%
COc1ccccc1N/C(N)=N/c1nc(CSc2ccc(C)cc2)cc(=O)[nH]1	-5%	11%	?	14µM*	2%
COc1cccc(N2CCN(S(=O)(=O)c3cc4c(cc3C)N(C)CCO4)CC2)c1	-29%	?	-9%	-4%	-24%
CCCn1nc([N+](=O)[O-])c(C(C#N)c2nc3ccccc3s2)c(Cl)c1=O (stereo not given)	0%	-61%	-11%	14µM*	-57%
COC(=O)CN1C(=O)CC(C)(C)S(=O)c2ccccc21 (stereo not given)	2%	9%	?	1.3µM*	9%
Cc1ccc2nc(-c3ccc(C)s3)c(Nc3ccc4c(c3)OCCO4)n2c1	·	·	1%	·	·
COC1=C2C[C@@H](C)C[C@H](OC)[C@H](O)[C@@H](C)/C=C(\C)[C@H](OC(N)=O)[C@@H](OC)/C=C\C=C(/C)C(=O)NC(=CC1=O)C2=O	3.5µM*	·	·	·	·
Fc1ccccc1/C=N/n1cc(-c2ccccc2)[nH]c1=S	0%	-32%	3%	-58%	2%
